ChEMBL document CHEMBL3988442, “University of Dundee, Small-Polar-MMV Screening Library” (2021)

biological target: T1, Aspartate--tRNA(Asp/Asn) ligase (Mycobacterium tuberculosis (strain ATCC 25618 / H37Rv)) (UniProt P9WFW3); experiment: Assay for Asp RNA synthetase-1 from Mycobacterium tuberculosis; assay type: functional; set-up: scale not given: direction of the effect not stated beside the values; settings: 30 µM; note: in the data most compounds retested in dose-response had high values
T1 sequence (whole entry): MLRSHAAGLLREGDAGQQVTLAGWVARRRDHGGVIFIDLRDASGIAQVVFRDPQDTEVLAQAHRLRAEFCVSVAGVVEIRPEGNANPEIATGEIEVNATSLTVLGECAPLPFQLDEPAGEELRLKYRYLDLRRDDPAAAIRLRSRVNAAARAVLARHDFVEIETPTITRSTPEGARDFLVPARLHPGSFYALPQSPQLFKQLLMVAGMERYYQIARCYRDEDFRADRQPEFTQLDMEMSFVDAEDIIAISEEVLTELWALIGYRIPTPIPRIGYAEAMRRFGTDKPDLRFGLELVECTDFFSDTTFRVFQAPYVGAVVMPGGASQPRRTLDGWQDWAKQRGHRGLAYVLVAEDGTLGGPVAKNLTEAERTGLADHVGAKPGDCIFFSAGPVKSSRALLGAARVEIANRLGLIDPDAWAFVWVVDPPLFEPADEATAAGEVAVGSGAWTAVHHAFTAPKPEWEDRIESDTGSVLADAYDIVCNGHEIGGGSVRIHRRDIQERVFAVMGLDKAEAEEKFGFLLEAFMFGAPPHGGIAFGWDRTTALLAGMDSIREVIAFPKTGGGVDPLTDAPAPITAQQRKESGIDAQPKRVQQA

SMILES	Percent Effect
CC(C)c1ccc(CN2CCC3(CCCN(c4nncs4)C3)C2)cc1 (stereo not given)	1%
CNc1cc(N2CCCC2CNCc2c[nH]nc2C(C)(C)C)ncn1 (stereo not given)	1.25%
Fc1cccc(CN2CCO[C@H]3[C@@H](OCc4ccccn4)CC[C@@H]32)c1	0.564%
Cn1ccnc1CN1CCC2(COCCN(Cc3ccsc3)C2)C1 (stereo not given)	-5.11%
COc1c(C2CCCN2C(=O)c2ccc3cc[nH]c3c2)c(C)nn1C (stereo not given)	-1.15%
Cc1n[nH]cc1C(=O)N1CCCC(n2nnc3cc(F)ccc32)C1 (stereo not given)	-7.43%
Cc1c(C(=O)NC(CN2CCCC2=O)c2ccccc2)cnn1C (stereo not given)	-1.08%
Cc1ccc(C(=O)N2CCC3(CC2)NC(=O)CC3c2ccccc2)cn1 (stereo not given)	3.23%
Cc1nc(C2CCCN(C(=O)Cn3ccccc3=O)C2)no1 (stereo not given)	-1.54%
CCCOc1ccc(NC(=O)NCCC(=O)N(C)C)cc1Cl	1.09%
CCCn1ncc(CN2C[C@@H]3CCCN3C[C@@H]2CCSC)c1C	-1.92%
FC(F)(F)Cn1ccnc1CN1CCCC1c1noc(C2CC2)n1 (stereo not given)	11.5%
CNc1cc(N2CCCC2CNCc2ccccn2)ncn1 (stereo not given)	1.56%
CC(=O)Nc1nc(C(=O)N2CCCC2c2ccccc2C)cs1 (stereo not given)	-0.698%
O=C(Nc1ccc(CCN2CCC(O)CC2)cc1)Nc1cccnc1	-0.212%
Cn1cc(-c2cnc(N3CCOCC3)nc2)cc1C(=O)O	-4.12%
Cc1cc(C)n(CC2CCCN2C(=O)Cc2c(C)noc2C)n1 (stereo not given)	7.79%
CCn1nc(C)c(CCNC(=O)C2CCCN(CC(N)=O)C2)c1C (stereo not given)	-2.59%
O=C(CCN1CCCC1c1cccs1)N1CCc2sccc2C1 (stereo not given)	-0.954%
Cc1ccc(C(=O)NCCCN2CCOCC2)c(Cl)c1	0.357%

SMILES	Percent Effect
O=c1ccc(-c2cccs2)nn1CN1CCCCCC1	-1.83%
Cc1nc(C)c(CC(=O)Nc2ncc(C)s2)c(=O)[nH]1	-3.61%
COc1cn(-c2ccccc2)nc1C(=O)NCCCN1CCCC(C)C1 (stereo not given)	-1.18%
NC(=O)N1CCC2(CC1)CN(c1ccsc1)C(=O)CO2	1.31%
CC(C)c1nn(C)c(Cl)c1CNC1CCOc2ccccc21 (stereo not given)	1.57%
CN(C(=O)Cc1ccc2c(c1)OCCO2)C1CCCC1	-2.52%
Cc1cc(N2CCN(CC(=O)N(C)C)CC2)nc(-c2ccncc2)n1	-3.92%
O=C([C@H]1C[C@H]2OCC[C@H]2N(C(=O)c2ccncc2)C1)N1CCCCO1	-3.79%
N#CC1(C(=O)NCCCNc2ccc(C(F)(F)F)cn2)CCCC1	2.12%
O=C(c1ccc[nH]1)N1C[C@H]2CC[C@@H]1CN(C1Cc3ccccc3C1)C2	2.83%
CC(=O)NCCNC(=O)c1sc(-c2ccc(Cl)s2)nc1C	7.28%
O=C(Nc1cnccn1)[C@H]1COC[C@H]2CN(C3CCCC3)C[C@H]21	-3.53%
CN(CCCOc1ccc(F)cc1)Cc1nc2c(cnn2C)c(=O)[nH]1	-4.83%
O=C(COCc1ccccc1)N1CCC(OCc2cccnc2)CC1	-4.62%
CN(Cc1cccs1)C(=O)CN1CCCC1Cn1cncn1 (stereo not given)	5.56%
CCOCC(=O)N1CCC(Oc2ccc(C(F)(F)F)cn2)CC1	2.2%
COc1ccnc(N2CCN(C(=O)c3csc(C(C)C)n3)CC2)n1	-5.15%
COc1ccc(C2OC(COc3ccccc3Br)=NN2C(C)=O)cc1 (stereo not given)	0.568%
CC1COCCN1C(=O)c1cccc(OCc2cscn2)c1 (stereo not given)	-6.86%
Cc1ccc(CN2CC3(CCN(C(=O)c4cscn4)C3)C2)s1	-2.67%

biological target: Shiga toxin 2 (Escherichia coli O157:H7) (UniProt P09385+P09386); experiment: E. coli 0.157:H7 Shiga Toxin SOP - stx2 screening assay; assay type: functional; set-up: scale not given: direction of the effect not stated beside the values; settings: 30 µM

SMILES	Percent Effect
CC(C)c1ccc(CN2CCC3(CCCN(c4nncs4)C3)C2)cc1 (stereo not given)	5.96%
CNc1cc(N2CCCC2CNCc2c[nH]nc2C(C)(C)C)ncn1 (stereo not given)	-11.5%
Fc1cccc(CN2CCO[C@H]3[C@@H](OCc4ccccn4)CC[C@@H]32)c1	-1.04%
Cn1ccnc1CN1CCC2(COCCN(Cc3ccsc3)C2)C1 (stereo not given)	-19.8%
COc1c(C2CCCN2C(=O)c2ccc3cc[nH]c3c2)c(C)nn1C (stereo not given)	3.54%
Cc1n[nH]cc1C(=O)N1CCCC(n2nnc3cc(F)ccc32)C1 (stereo not given)	-9.56%
Cc1c(C(=O)NC(CN2CCCC2=O)c2ccccc2)cnn1C (stereo not given)	34%
Cc1ccc(C(=O)N2CCC3(CC2)NC(=O)CC3c2ccccc2)cn1 (stereo not given)	-13.9%
Cc1nc(C2CCCN(C(=O)Cn3ccccc3=O)C2)no1 (stereo not given)	25.3%
CCCOc1ccc(NC(=O)NCCC(=O)N(C)C)cc1Cl	-67.2%
CCCn1ncc(CN2C[C@@H]3CCCN3C[C@@H]2CCSC)c1C	-13.3%
FC(F)(F)Cn1ccnc1CN1CCCC1c1noc(C2CC2)n1 (stereo not given)	-34%
CNc1cc(N2CCCC2CNCc2ccccn2)ncn1 (stereo not given)	-35.2%
CC(=O)Nc1nc(C(=O)N2CCCC2c2ccccc2C)cs1 (stereo not given)	1.85%
O=C(Nc1ccc(CCN2CCC(O)CC2)cc1)Nc1cccnc1	-83.7%
Cn1cc(-c2cnc(N3CCOCC3)nc2)cc1C(=O)O	9.97%
Cc1cc(C)n(CC2CCCN2C(=O)Cc2c(C)noc2C)n1 (stereo not given)	9.09%
CCn1nc(C)c(CCNC(=O)C2CCCN(CC(N)=O)C2)c1C (stereo not given)	7.92%
O=C(CCN1CCCC1c1cccs1)N1CCc2sccc2C1 (stereo not given)	1.91%
Cc1ccc(C(=O)NCCCN2CCOCC2)c(Cl)c1	-18.1%

SMILES	Percent Effect
O=c1ccc(-c2cccs2)nn1CN1CCCCCC1	-4.33%
Cc1nc(C)c(CC(=O)Nc2ncc(C)s2)c(=O)[nH]1	30.1%
COc1cn(-c2ccccc2)nc1C(=O)NCCCN1CCCC(C)C1 (stereo not given)	7%
NC(=O)N1CCC2(CC1)CN(c1ccsc1)C(=O)CO2	-21.1%
CC(C)c1nn(C)c(Cl)c1CNC1CCOc2ccccc21 (stereo not given)	27.5%
CN(C(=O)Cc1ccc2c(c1)OCCO2)C1CCCC1	0.101%
Cc1cc(N2CCN(CC(=O)N(C)C)CC2)nc(-c2ccncc2)n1	-5.53%
O=C([C@H]1C[C@H]2OCC[C@H]2N(C(=O)c2ccncc2)C1)N1CCCCO1	-6.05%
N#CC1(C(=O)NCCCNc2ccc(C(F)(F)F)cn2)CCCC1	21.2%
O=C(c1ccc[nH]1)N1C[C@H]2CC[C@@H]1CN(C1Cc3ccccc3C1)C2	10.5%
CC(=O)NCCNC(=O)c1sc(-c2ccc(Cl)s2)nc1C	8.5%
O=C(Nc1cnccn1)[C@H]1COC[C@H]2CN(C3CCCC3)C[C@H]21	8.55%
CN(CCCOc1ccc(F)cc1)Cc1nc2c(cnn2C)c(=O)[nH]1	26.6%
O=C(COCc1ccccc1)N1CCC(OCc2cccnc2)CC1	11.5%
CN(Cc1cccs1)C(=O)CN1CCCC1Cn1cncn1 (stereo not given)	-62.3%
CCOCC(=O)N1CCC(Oc2ccc(C(F)(F)F)cn2)CC1	12.5%
COc1ccnc(N2CCN(C(=O)c3csc(C(C)C)n3)CC2)n1	-4.83%
COc1ccc(C2OC(COc3ccccc3Br)=NN2C(C)=O)cc1 (stereo not given)	-36.2%
CC1COCCN1C(=O)c1cccc(OCc2cscn2)c1 (stereo not given)	0.62%
Cc1ccc(CN2CC3(CCN(C(=O)c4cscn4)C3)C2)s1	-39.3%
